Hits are enriched below; roughly 19% of the tested compounds scored in any of these assays.
Shiga inhibitor: A qHTS for Small Molecule Inhibitors of Shiga Toxin | Vero cells, Shiga toxin protein synthesis inhibition reporter | inhibition, % at 38.7 µM | 290,000 tested, 9.2% active; in the data active = inhibition mostly above about 28%, no sharp cut-off; inactive = mostly below about 43%
Pf growth 96h: Primary qHTS for delayed death inhibitors of the malarial parasite plastid, 96 hour incubation | AID 504834, 2011 | Potency, µM (series often up to 28.7 µM), actives largely listed as inhibitors | 320,000 tested, 6.9% active | P. falciparum luciferase reporter growth, 96 h
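Cell-based qHTS: luciferase-tagged P. falciparum in erythrocytes (2% hematocrit, 0.05% parasitemia final) incubated with compounds for 96 hours, 37 C, 5% CO2; luciferase detection reagent then added and luminescence measured.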
Cycloheximide cs: Cycloheximide Counterscreen for Small Molecule Inhibitors of Shiga Toxin; AID 2314, 2010; 300,000 tested, 12% active; cell reporter, cycloheximide protein synthesis inhibition counterscreen; max response, %; in the data active = max response mostly above about 13%, no sharp cut-off; inactive = mostly below about 14%; note: read at 38.3 µM for the half of the compounds with a filed dose
Pf growth 48h: Primary qHTS for delayed death inhibitors of the malarial parasite plastid, 48 hour incubation; P. falciparum luciferase growth in erythrocytes, 48 h; Potency, µM (top dose mostly 28.7 µM), hits mostly inhibitors; 310,000 tested, 5.9% active; AID 504832, 2011
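Compounds are pin-transferred into medium, infected erythrocytes (2% hematocrit, 0.1% parasitemia final) are added, and plates sit one parasite generation at 37 C in 5% CO2. Detection reagent is then added and luminescence measured.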
AMA1-RON2 inh: qHTS for Inhibitors of AMA1-RON; Towards Development of Antimalarial Drug Lead: Primary Screen; Potency, µM (titrated, usually from 58.2 µM), usual class: inhibitors; AlphaScreen AMA1-biotinylated RON2 peptide binding; 360,000 tested, 0.2% active; Plasmodium falciparum AMA1 (3D7) - RON2 peptide interaction; note: nearly all actives have a fitted effect of over 45% in size
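AMA1 (3D7) with his tag at 25 nM final met compounds first, then biotinylated RON2 peptide at 25 nM; detection used donor plus acceptor beads, 10 µg/mL apiece, read by AlphaScreen after 30 min at room temperature.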
SARS PLpro yeast: qHTS of Yeast-based Assay for SARS-CoV PLP; Potency, µM (series often up to 32.9 µM), most hits filed as activators; 330,000 tested, 0.19% active; S. cerevisiae expressing SARS-CoV PLpro, growth rescue; calls by dose curve; note: nearly all actives have a fitted effect of over 55% in size
Of the large screens only hits and unclear results are named; the others gave an inactive call. Unless noted, calls come from the whole dose curve; as a rule, active = well fitted curve in the direction sought with a large enough effect; inconclusive = small, poorly fitted or top-dose-only effect, or another doubt; inactive = no such curve, though single readings can be large; an effect the other way counts as inactive or inconclusive.

N#Cc1cccc(C#N)c1NCC1CCCO1 (stereo not drawn)	none
CC(=O)N1c2ccc(S(=O)(=O)N3CCCC3C(=O)Nc3cccc(F)c3)cc2CC1C (stereo not drawn)	Pf growth 96h inconclusive, Pf growth 48h inconclusive
COCCNC(=O)C(c1cccnc1)N(Cc1ccccc1)C(=O)Cn1nnc2ccccc21 (stereo not drawn)	Shiga inhibitor 93.9, Cycloheximide cs 29.1
Cc1cc(=O)oc2cc(NC(=O)c3cccc(S(=O)(=O)N(C)C)c3)ccc12	Shiga inhibitor 66, Cycloheximide cs 28
O=C(Nc1nc2ccccc2s1)Nc1ccc(F)cc1F	Shiga inhibitor 72, Cycloheximide cs 53
Cc1cccc(C(=O)NCCC(=O)Nc2nc(C)c(Cc3ccc4c(c3)OCO4)s2)c1	none
COc1ccccc1-c1cc(C(=O)N2CCN(c3ccccc3)CC2)no1	none
Cc1nnc2ccc(-c3ccc(NC(=O)c4ccco4)cc3)nn12	Pf growth 96h inconclusive, Cycloheximide cs 14
O=C(NCc1ccccc1)C1=C[C@@H](c2ccc(Br)cc2)C[C@@H](OCCCCO)O1	Pf growth 96h inconclusive, Pf growth 48h inconclusive
CCc1cccc(NC(=O)C2CCCN2S(=O)(=O)c2ccc3c(c2)CC(C)N3C(C)=O)c1 (stereo not drawn)	Pf growth 96h inconclusive, Pf growth 48h 12µM
Clc1cc(NCc2cccs2)ccc1N1CCOCC1	Shiga inhibitor 57.0, Cycloheximide cs 46.4
Cn1c(NC(=O)c2cc(-c3ccc4c(c3)OCO4)nc3ccccc23)cc(=O)n(C)c1=O	Cycloheximide cs 43
COC(=O)c1ccc(NC(=O)c2ccc3c(c2)NC(=O)C2CCCN32)cc1 (stereo not drawn)	Pf growth 96h 7.38µM, Pf growth 48h 8.28µM (no result: Shiga inhibitor, Cycloheximide cs, AMA1-RON2 inh)
COc1ccc(-c2cc(C(=O)N3CCCCCC3)no2)cc1OC	Shiga inhibitor 52, Cycloheximide cs 30
CC(C)(C)C(=O)NC1CCN(S(C)(=O)=O)CC1	Pf growth 96h 12µM
C/C(=N\NC(=O)c1ccc(NS(=O)(=O)c2cccs2)cc1)c1ccncc1	none
CNC(C(=O)c1ccccc1)C(OC)c1ccc(C)cc1 (stereo not drawn)	Shiga inhibitor 44.0, Cycloheximide cs 11.4, SARS PLpro yeast inconclusive
CC(=O)c1ccc(NC(=O)CSc2nnc(-c3ccoc3C)n2Cc2ccccc2)cc1	Shiga inhibitor 31, Cycloheximide cs 24
Cc1cc2nc(CCN(C(=S)NCC(C)C)C3CCCC3)[nH]c2cc1C	Pf growth 96h inconclusive, Pf growth 48h inconclusive
Cc1cc(NC(=O)c2ccccc2F)on1	Shiga inhibitor 67, Cycloheximide cs 42
C=CCSC1=C(C#N)C(c2ccccc2C)CC(=O)N1 (stereo not drawn)	none
Cc1ccc(N2C(N)=C(C#N)C3(C(=O)N(C)c4ccccc43)C3=C2CC(C)(C)CC3=O)cc1Cl (stereo not drawn)	none (no result: Pf growth 96h)
CCOc1ccccc1NC(=O)c1ccc2nc[nH]c2c1	none
CCCCCCSc1ccc([C@@H]2[C@H]3C(=O)N(CC)C(=O)[C@H]3[C@]3(C(=O)OC)CCCN23)cc1	Pf growth 96h 10µM, Pf growth 48h inconclusive (no result: Shiga inhibitor, Cycloheximide cs)
COc1ccc(C(=O)NC(=S)N2CCCc3ccccc32)cc1OC	Pf growth 96h inconclusive, Cycloheximide cs 21
CC(C)CCNc1nc(N)c([N+](=O)[O-])c(N2CCCCCC2)n1	Pf growth 96h 2.1µM, Pf growth 48h 3.7µM
COc1ccccc1-n1c(CNC(=O)COc2ccccc2)n[nH]c1=S	none (no result: Pf growth 48h)
O=C(c1ccco1)N1CCN(Cc2ccc(F)cc2Cl)CC1	Cycloheximide cs 50, Pf growth 48h inconclusive (no result: Shiga inhibitor)
c1ccc(-c2noc(CN3CCN(c4cnccn4)CC3)n2)cc1	none
CCCCn1nnnc1C(c1cc2ccccc2o1)N(CCN(C)C)Cc1ccccc1 (stereo not drawn)	none (no result: Shiga inhibitor, Pf growth 96h, Cycloheximide cs, Pf growth 48h, SARS PLpro yeast)
CCc1sc(C(=O)Nc2nc(-c3ccccn3)cs2)cc1C	none (no result: Shiga inhibitor, Pf growth 96h, Cycloheximide cs, Pf growth 48h)
COc1cccc(CNc2ccc(F)c(Cl)c2)c1OC	Pf growth 96h 10.4µM (no result: Pf growth 48h)
COc1ccccc1NC(=O)c1sc2nc(C)cc(C)c2c1N	none (no result: Shiga inhibitor, Pf growth 96h, Cycloheximide cs, Pf growth 48h, SARS PLpro yeast)
Cc1ccc(C(=O)Nc2nc(=O)n(C(=O)CC(C)C)s2)cc1	none
O=C(CCN1CCCC1=O)NC1CCCc2c1cnn2-c1ccc(F)cc1F (stereo not drawn)	Cycloheximide cs 14.8
COc1ccc(CC(=O)Nc2ccc(N(C)C)c3ccccc23)cc1	none
CCOC(=O)c1c(C)nc(-c2ccccc2)nc1N	Shiga inhibitor 122.9, Pf growth 96h 10.4µM, Cycloheximide cs 33.0
CCOC(=O)C1=C(C)N=C2SC(C)C(=O)N2C1c1ccc(OCC)c(OCC)c1 (stereo not drawn)	Pf growth 48h 12µM
COc1cccc2c(=O)n(CC(=O)NCCc3ccccc3)ccc12	Pf growth 96h 3.3µM, Pf growth 48h 1.9µM
COc1ccc(C(=O)OC(C)C(=O)NCC2CCCCC2)cc1S(=O)(=O)N1CCOCC1 (stereo not drawn)	Pf growth 96h inconclusive, Pf growth 48h inconclusive (no result: Shiga inhibitor, Cycloheximide cs)
Cc1cccc(Cl)c1NC(=S)N1CCN(c2ccc([N+](=O)[O-])cn2)CC1	Pf growth 96h 1.65µM, Pf growth 48h 1.65µM
OCCCNc1ncnc2c1[nH]c1ccccc12	none
Cc1ccc2c(c1)N(C(=O)NC1CCCCC1)C(C)(C)CC2C (stereo not drawn)	none (no result: Pf growth 48h)
COc1ccc(NC(=O)CSc2nc3c([nH]c4ccccc43)c(=O)n2C)c(OC)c1	Pf growth 96h inconclusive
CC(C)N1CCC1(C)C(=O)Nc1ccc(-n2cccc2)cc1 (stereo not drawn)	none (no result: Shiga inhibitor, Pf growth 96h, Cycloheximide cs, Pf growth 48h, SARS PLpro yeast)
O=C(CSc1nnc2ccc3ccccc3n12)N1CCOCC1	Shiga inhibitor 32, Cycloheximide cs 63
Cc1nc(NC(=O)COC(=O)c2cccs2)c(Cl)cc1Cl	none (no result: Shiga inhibitor, Cycloheximide cs)
CCOc1ccc(OCCn2c(=S)[nH]c3ccccc32)cc1	Pf growth 96h inconclusive, Pf growth 48h inconclusive
O=C(O)CNS(=O)(=O)c1ccc(C2CCCCC2)cc1	Pf growth 96h 0.47µM
NS(=O)(=O)c1ccc(NC(=O)c2cc(-c3cccs3)nc3ccccc23)cc1	Pf growth 96h 0.415µM
CCOc1ccccc1N1CCN(C(=O)c2cc(-c3cccnc3)nc3c(Cl)cccc23)CC1	Pf growth 48h 3.3µM
COc1cc(C)c(S(=O)(=O)NOCc2ccccc2)c(C)c1C	Pf growth 96h inconclusive (no result: Shiga inhibitor)
Cc1cc2oc(C(=O)N(Cc3ccc(N(C)C)cc3)CC3CCCO3)c(C)c2cc1C (stereo not drawn)	Pf growth 96h inconclusive, Pf growth 48h inconclusive, AMA1-RON2 inh 14µM
c1ccc(-c2nc(N3CCOCC3)sc2-c2ccccc2)cc1	none
O=C(C1CCN(S(=O)(=O)c2cccs2)CC1)N1CCN(Cc2ccccc2)CC1	none
Cc1c(Cc2ccccc2)sc(NC(=O)/C=C/c2cccc3ccccc23)c1C(N)=O	Pf growth 96h inconclusive
